Data from PubChem BioAssay.
“And” between values parts separate entries of the source, which are not always exact repeats. Equal entries are not always repeated. The source made the active and inactive calls. The rule behind the calls is not given here.

How the values were obtained:
[1] = kinase inhibitors against Plasmodium liver-stage infection, cell-based, known kinase inhibitor set, luminescence, hepatoma host viability (AID 624392); conditions: Plasmodium liver stage in hepatoma cells, luciferase luminescence, concentration not given here; liver cell % of control: measured here: host liver cell viability; parasite % of control: stronger effect = lower value;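 note: infected cells incubated roughly two days before readout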
[2] = modulators of glucocorticoid suppression of NF-kB, cell-based, luciferase, IL-1B stimulus, dexamethasone (AID 624486); conditions: NF-kB luciferase reporter, IL-1B + dexamethasone, luminescence; percent of negative control (+Dex): actives lie on both sides, concentration not given here; z-score: measured here: IL-1B alone, no Dex;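 for percent of negative control (+Dex): 100% = mean signal of vehicle control wells on the plate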
[3] = molecular target: Cellular tumor antigen p53 (Homo sapiens) (UniProt P04637); experiment: kinase inhibitors altering GFP-p53 stability in HPV16-positive cells, imaging, known kinase inhibitor set, EGFP/DsRed ratio (AID 1053116); conditions: stronger effect = higher value; EGFP object count: measured here: GFP-p53 positive objects count;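 note: cells exposed to compounds for 24 h at 37 °C before reading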
[4] = IRF3 reporter activation in THP-1 macrophages, cell-based, PMA-stimulated THP-1, luminescence (AID 1053176); conditions: PMA-differentiated THP-1, IRF3 reporter luminescence; stronger effect = higher value

Sequence of Cellular tumor antigen p53 (Homo sapiens) (P04637 whole entry, looked up): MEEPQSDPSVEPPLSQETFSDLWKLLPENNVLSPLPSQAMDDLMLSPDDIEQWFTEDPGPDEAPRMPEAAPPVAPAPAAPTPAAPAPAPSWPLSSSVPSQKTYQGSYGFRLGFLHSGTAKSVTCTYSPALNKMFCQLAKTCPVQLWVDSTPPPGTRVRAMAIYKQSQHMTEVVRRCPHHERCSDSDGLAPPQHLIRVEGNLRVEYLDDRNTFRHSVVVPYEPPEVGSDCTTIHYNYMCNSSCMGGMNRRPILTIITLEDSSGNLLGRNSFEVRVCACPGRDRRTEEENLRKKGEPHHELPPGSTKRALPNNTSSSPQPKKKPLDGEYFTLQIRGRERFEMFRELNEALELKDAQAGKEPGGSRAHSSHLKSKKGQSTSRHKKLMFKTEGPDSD

SMILES	liver cell % of control [1]	parasite % of control [1]	percent of negative control (+Dex) [2]	z-score [2]	EGFP object count [3]	EGFP/DsRed ratio [3]	fraction signal [4]
Cn1cc(C2=C(c3ccccc3C(F)(F)F)C(=O)NC2=O)c2ccccc21	149%	31% (inactive)	114% (inactive)	0.1	32.5	0.646 (inactive)	0.01 (inactive)
CC(=O)Nc1ccc2c(c1)c(C1=C(c3cn(C)c4ccccc34)C(=O)NC1=O)cn2C	87.4%	47.8% (inactive)	97.5% (inactive)	-1.79	35.5	0.557 (inactive)	-0.0135 (inactive)
COc1ccccc1CCN=C1NC(=O)C(=Cc2ccc3ncccc3c2)S1	109%	68.7% (inactive)	90.5% (inactive)	-0.58	5	0.0846 (inactive)	0.39 (active)
Cn1cc(C2=C(c3cn(C)c4cc(C(=O)O)ccc34)C(=O)NC2=O)c2ccccc21	145%	38.3% (inactive)	99% (inactive)	0.65	2.5	0.485 (inactive)	0.0035 (inactive)
O=C1NC(=NCCCc2ccccc2)SC1=Cc1ccc2ncccc2c1	104%	43% (inactive)	83% (inactive)	-0.69	5	0.104 (inactive)	-0.011 (inactive)
Fc1ccc(-c2c(-c3ccncc3)[nH]c3nccnc23)cc1	183%	30.2% (inactive)	110% (inactive)	-0.915	4	0.101 (inactive)	-0.02 (inactive)
O=c1c(Oc2ccc(F)cc2F)cc2cnc(NC3CCOCC3)nc2n1C1CCS(=O)(=O)CC1	120%	83.4% (inactive)	97% (inactive)	-0.26	3	0.101 (inactive)	-0.0075 (inactive)
CC(Cn1ncnn1)Nc1ncc2cc(Oc3ccc(F)cc3F)c(=O)n(C)c2n1 (stereo not given)	111%	71.1% (inactive)	101% (inactive)	0.455	1.5	0.0437 (inactive)	-0.003 (inactive)
Nc1c(C(=O)c2cccc(-c3ccncc3)c2)cnn1-c1ccc(F)cc1F	92.7%	53.9% (inactive)	102% (inactive)	0.04	5	0.0527 (inactive)	-0.009 (inactive)
CCn1c(=O)c(Oc2ccc(F)cc2F)cc2cnc(NC3CCOCC3)nc21	103%	55.7% (inactive)	85.5% (inactive)	-0.82	3.5	0.0988 (inactive)	-0.005 (inactive)
CN1CCN(c2ccc(Nc3nc(N)c(C(=O)c4ccc5c(c4)OCCO5)s3)cc2)CC1	108%	46.7% (inactive)	138% (inactive)	3.58	4.5	0.151 (inactive)	-0.018 (inactive)
Cn1cc(C2=C(c3cn(CCCCC(=N)N)c4ccccc34)C(=O)NC2=O)c2ccccc21	133%	22.6% (inactive)	98% (inactive)	0.29	10.5	0.2 (inactive)	0.0055 (inactive)
CC(CS(C)(=O)=O)Nc1ncc2cc(Oc3ccc(F)cc3F)c(=O)n(C)c2n1 (stereo not given)	125% and 102%	49.1% (inactive) and 48.7% (inactive)	99.5% (inactive) and 101% (inactive)	0.115 and 0.87	5.5 and 3.5	0.387 (inactive) and 0.111 (inactive)	-0.005 (inactive) and -0.0115 (inactive)
O=c1c(Oc2ccc(F)cc2F)cc2cnc(NC3CCOCC3)nc2n1CCCO	122%	71.8% (inactive)	92% (inactive)	-0.815	2.5	0.0231 (inactive)	0.0075 (inactive)
CCc1c(C)nc2sc3c(N)ncnc3c2c1C	221%	5.86% (inactive)	53.5% (active)	-4.42	3.5	0.129 (inactive)	-0.001 (inactive)
O=[N+]([O-])c1ccc2c(c1)C(c1ccccc1Cl)=Nc1cn[nH]c1N2	101%	21.4% (inactive)	109% (inactive)	-0.52	12	0.495 (inactive)	-0.005 (inactive)
O=C1NC(=NCCc2ccc(Br)cc2)SC1=Cc1ccc2ncccc2c1	140%	66.4% (inactive)	99.5% (inactive)	-0.18	3	0.0813 (inactive)	0.006 (inactive)
COc1cc[nH]c1C=C1C(=O)Nc2ccc(F)c(C#CC(O)C(N)C(C)O)c21 (stereo not given)	76.5%	46.6% (inactive)	135% (inactive)	0.23	250	1.32 (inactive)	0.0035 (inactive)
CC(=O)Nc1ccc2c(c1)C(c1ccccc1Cl)=Nc1c(n[nH]c1C)N2	93.6%	30.4% (inactive)	95% (inactive)	-0.58	28.5	0.33 (inactive)	-0.003 (inactive)
Cn1cc(C2=C(c3cn(C)c4c(N)cccc34)C(=O)NC2=O)c2ccccc21	92.4%	40.1% (inactive)	108% (inactive)	-1.47	87.5	1.36 (active)	-0.003 (inactive)

SMILES	liver cell % of control [1]	parasite % of control [1]	percent of negative control (+Dex) [2]	z-score [2]	EGFP object count [3]	EGFP/DsRed ratio [3]	fraction signal [4]
CC(C)Nc1ncc2cc(Oc3ccc(F)cc3F)c(=O)n(C)c2n1	99.2%	50.9% (inactive)	95.5% (inactive)	-0.005	1	0.00675 (inactive)	-0.0005 (inactive)
CC(O)CNc1cc(-c2[nH]c3cccnc3c2-c2ccc(F)cc2)ccn1 (stereo not given)	229%	13.2% (inactive)	106% (inactive)	0.42	4	0.042 (inactive)	0.0055 (inactive)
Cn1c(-c2ccncc2)c(-c2ccc(F)cc2)c2ncccc21	100%	44.7% (inactive)	104% (inactive)	1.04	3	0.0799 (inactive)	-0.0005 (inactive)
O=C1NC(=NCCc2ccccc2Cl)SC1=Cc1ccc2ncccc2c1	121%	44.8% (inactive)	90% (inactive)	0	4.5	0.105 (inactive)	-0.003 (inactive)
Cc1c(C2=C(c3cn(C)c4ccccc34)C(=O)NC2=O)c2ccccc2n1C	103%	53.6% (inactive)	102% (inactive)	-0.055	9	0.392 (inactive)	0.0015 (inactive)
Fc1ccc(-c2c(-c3ccncc3)n(CCN3CCOCC3)c3cccnc23)cc1	113%	63.8% (inactive)	91.5% (inactive)	0.395	1.5	0.18 (inactive)	-0.0075 (inactive)
COc1ccc(C2=C(c3cn(C)c4ccccc34)C(=O)NC2=O)cc1OC	215%	12.7% (inactive)	100% (inactive)	-0.425	13	0.28 (inactive)	-0.003 (inactive)
Cn1cc(C2=C(c3cc[nH]c3)C(=O)NC2=O)c2ccccc21	109%	26.8% (inactive)	104% (inactive)	0.12	3	0.329 (inactive)	-0.0025 (inactive)
Cn1cc(C2=C(c3cn(-c4ccccc4)c4ccccc34)C(=O)NC2=O)c2ccccc21	108%	63.3% (inactive)	99% (inactive)	0.65	3	0.0255 (inactive)	0.01 (inactive)
O=C1Nc2ccc(F)cc2C1=Cc1ccc[nH]1	55.9%	14% (inactive)	136% (active)	4.44	23	0.607 (inactive)	-0.014 (inactive)
COc1ccc(C2=C(c3cn(C)c4ccccc34)C(=O)NC2=O)cc1	131%	39.3% (inactive)	108% (inactive)	-0.1	5.5	0.214 (inactive)	-0.0115 (inactive)
COc1ccc(N2Cc3cnc(Nc4ccccc4)nc3N(C3CCC(O)C3)C2=O)cc1 (stereo not given)	114%	234% (inactive)	67% (active)	-1.67	1.5	0.0589 (inactive)	-0.007 (inactive)
O=C1OC(=O)C(c2c[nH]c3ccccc23)=C1c1c[nH]c2ccccc12	99.6%	48.8% (inactive)	95% (inactive)	1	3.5	0.0625 (inactive)	-0.018 (inactive)
O=C1NC(=NC(CO)c2ccccc2)SC1=Cc1ccc2ncccc2c1 (stereo not given)	113% and 90.5%	71.9% (inactive) and 55.3% (inactive)	102% (inactive) and 96% (inactive)	0.925 and 0.08	4 and 5.5	0.088 (inactive) and 0.122 (inactive)	-0.005 (inactive) and 0.0055 (inactive)
Nc1c(C(=O)c2cccc(OCC(O)CO)c2)cnn1-c1ccc(F)cc1 (stereo not given)	125%	58.2% (inactive)	110% (inactive)	1.27	1.5	0.00398 (inactive)	-0.0115 (inactive)
Cn1cc(C2=C(NN3CCOCC3)C(=O)NC2=O)c2ccccc21	102%	52.1% (inactive)	101% (inactive)	0.61	7	0.147 (inactive)	-0.016 (inactive)
Cn1cc(C2=C(c3cn(CCCCCN)c4ccccc34)C(=O)NC2=O)c2ccccc21	105%	35.6% (inactive)	99.5% (inactive)	0.77	13.5	0.639 (inactive)	0.0035 (inactive)
Cn1c(=O)c(Oc2cccc(F)c2)cc2cnc(NC3CCOCC3)nc21	112%	65.8% (inactive)	101% (inactive)	0.78	4	0.127 (inactive)	0.0015 (inactive)
CC(c1ccccc1)C(C(=O)Nc1ccc(I)cc1F)N1C(=O)NC(c2ccc(OCC(O)CO)cc2)C1=O (stereo not given)	85.7%	72.5% (inactive)	55% (active)	-3.5	5	0.306 (inactive)	0.0035 (inactive)
CS(=O)(=O)CCn1c(=O)c(Oc2ccc(F)cc2F)cc2cnc(NC3CCOCC3)nc21	122%	63% (inactive)	99% (inactive)	0.47	2	0.0579 (inactive)	0.0015 (inactive)
